Compound activity: PubChem, National Center for Advancing Translational Sciences (NCATS)
SW480 rerep = A quantitative high throughput screen for small molecules that induce DNA re-replication in SW480 colon adenocarcinoma cells; SW480 DNA re-replication, Hoechst DNA content imaging, 48 h; Potency, µM (titrated, usually from 46.1 µM), for inactives: at the highest dose re-replication activation, hits mostly activators; actives 1.8% (n = 340,000); AID 624297, 2012; note: potency is the fitted concentration of half-maximal effect; % of control where 0% means no effect; nearly all actives have a fitted effect of over 55% in size
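Compounds, transferred as 23 nL by pin tool, were incubated with cells for 48 hr; DNA content per nucleus was then quantified by Hoechst staining and fluorescence plate imaging.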
PINK1 expr mod = A Quantitative High throughput Screen to Identify Chemical Modulators of PINK1 Expression; AID 624263, 2012; Potency, µM (series often up to 76.6 µM), for inactives: at the top dose activation (PINK1 increase), hits mostly activators; actives 0.2% (n = 410,000); PINK1 immunofluorescence, high-content cytometry, 24 h; active = well fitted activation curve with a large enough effect; inconclusive = small, poorly fitted or top-dose-only effect; cell line not stated here; note: potency is the fitted concentration of half-maximal effect; % of control where 0% means no effect; nearly all actives have a fitted effect of over 65% in size
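Compound titrations (5 concentrations, 24 h) on a stable cell line; DMSO and CCCP controls. Endpoint: fixed-cell PINK1 immunofluorescence with mitochondrial, cell and nuclear markers, scanned by microplate cytometer.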
ATXN viability = Viability Counterscreen for Primary qHTS for Inhibitors of ATXN expression | S2 cells (HEK-293 line with an ATXN2-luciferase reporter) viability, CellTiter-Fluor protease fluorescence, 24 h | actives 0.49% (n = 400,000) | AID 651635, 2014 | Potency, µM (series often up to 56.7 µM), actives largely listed as cytotoxic; note: potency is the fitted concentration of half-maximal effect; nearly all actives have a fitted effect of over 40% in size
IL1B secr inh = qHTS for Inhibitors of Inflammasome Signaling: IL-1-beta AlphaLISA Primary Screen. actives 4.7% (n = 360,000). THP-1 LPS/ATP IL-1B secretion, AlphaLISA, 16 h; stronger effect = lower value. activity change, % at 57.5 µM; in the data active = activity change below about -50%; inconclusive = mostly about -30% to -49%; note: % is set by controls: 0 for no effect and ±100 for the full control effect
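THP-1 cells pretreated 1 hr with compounds (up to 57.5 uM final), then stimulated with LPS (250 ng/mL final) plus ATP (1.25 mM final); secreted IL-1B measured by AlphaLISA after 16 hr, decreased signal indicating inhibition.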
ATXN2 expr inh = Primary qHTS for Inhibitors of ATXN expression; HEK-293 ATXN2-luciferase reporter, luminescence, 24 h; Potency, µM (doses to about 57 µM), for inactives: top-dose activity change, negative = inhibition, actives largely listed as inhibitors; actives 0.72% (n = 360,000); AID 1745845, 2022; note: potency is the fitted concentration of half-maximal effect; % is set by controls: 0 for no effect and ±100 for the full control effect; nearly all actives have a fitted effect of over 55% in size
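qHTS (up to 57 uM final) was run with 24 h compound exposure of reporter cells at 37 °C. Each well was multiplexed: SteadyGlo luminescence measured ATXN2-luciferase expression after a fluorogenic Gly-Phe-AFC viability readout (25 uM final).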
MCF10A rereplic = A quantitative high throughput screen for small molecules that induce DNA re-replication in MCF 10a normal breast cells | Potency, µM (series often up to 46.1 µM), for inactives: top-dose activity, positive = re-replication, usual class: activators | MCF 10A DNA re-replication, Hoechst nuclear intensity, 48 h | AID 624296, 2012 | actives 2.9% (n = 350,000); note: potency is the fitted concentration of half-maximal effect; % of control where 0% means no effect; nearly all actives have a fitted effect of over 50% in size
An asterisk follows results filed as active; i = inactive; ? = inconclusive; · = not tested or not shown; ! = not active in a repeat; [ ] = dose if it differs, or a comment. In the library only some 7.1% were active in any assay of this set; here they are far more common. Unless noted, calls come from the whole dose curve; as a rule, active = well fitted curve in the direction sought with a large enough effect; inconclusive = small, poorly fitted or top-dose-only effect, or another doubt; inactive = no such curve, though single readings can be large; an effect the other way counts as inactive or inconclusive.

SMILES	SW480 rerep	PINK1 expr mod	ATXN viability	IL1B secr inh	ATXN2 expr inh	MCF10A rereplic
CCC(C)NC(=O)C1CCN(C(=O)c2ccc(-n3ccc4ccccc43)s2)CC1 (centres undefined)	·	-1%	·	·	·	·
O=C1C2C3C=CC(C4CC34)C2C(=O)N1/N=C/c1ccc(-c2ccc([N+](=O)[O-])cc2)o1 (centres undefined)	?	?	i	0	-20%	-10%
COc1ccc(-c2cc3ccc(O)c(CN4CCOCC4)c3oc2=O)cc1	·	-1%	·	·	·	·
Cc1ccccc1C(=O)Nc1c(C)nc(Nc2ccccc2)nc1Nc1ccccc1	·	3%	?	·	?	·
Oc1[nH]c2c(Cl)cc(Cl)cc2c1N=NC(=S)NCC1CCCO1 (centres undefined)	3%	19%	?	53	21µM*	17%
O=C1NC(c2ccccc2)(c2ccccc2)C(=O)N1COP(=O)(O)O	·	·	i	·	8%	·
CCOc1ccccc1NC(=O)c1nnn(CC(=O)Nc2ccccc2CC)c1N	·	1%	?	·	?	·
COc1ccc(CC2(CO)CCN(Cc3cc4ccccc4o3)CC2)cc1	8%	2%	i	-80*	-25%	?
Cc1ccc2nc3cc([N+](=O)[O-])cc([N+](=O)[O-])c3cc2c1	0.65µM*	0%	7.9µM*	-73*	7.5µM*	?
COc1cc(OC)c(C2=NOC(C(=O)NCc3cccs3)C2)cc1Cl (centres undefined)	9.2µM*	6%	i	13	6%	?
COCCCNC(=S)N1CCCN(c2nc3cc(C)c(C)cc3cc2C#N)CC1	?	-2%	i	-74*	-23%[11.3 µM]	18µM*
C=CC[C@@H](CC(=O)N(CCO)Cc1ccccc1)C(=O)N[C@H](C)COC(=O)[C@@H](CC=C)Cc1ccc(F)cc1	0%	0%	i	-2	-25%	?
COc1ccc(NC(=O)c2cc3c(=O)n(Cc4ccco4)ccc3nc2C)cc1	·	2%	·	·	·	·
C[C@@]12CCC=C[C@H]1[C@H](c1ccc3ccccc3c1)N(Cc1ccccc1)C2=O	4%[9.22 µM]	3%	i	6	-12%	?
Cc1ccc(C)c(CN2C(=O)c3ccccc3S(=O)c3ccc(C(=O)N4CCCCC4)cc32)c1 (centres undefined)	·	1%	i	·	16%	·
O=c1sc2ccccc2c(=O)n1Cc1ccccc1F	-10%	5%	i	43	6%	-1%
CCOC(=O)C1CCCN(C(=O)c2ccc3c(c2)N(C)C(=O)/C(=C/c2ccccc2Cl)S3)C1 (centres undefined)	?	1%	i	-68*	-30%	?
COc1cc2nc(NCCc3cccc(C)c3)n3nc(-c4ccccc4)nc3c2cc1OC	·	-1%	i	·	-6%	·
O=c1cc(CCl)nc2sc3ccccc3n12	?	13%	?	-59*	28%[11.3 µM]	?
COc1ccc(CCNc2nc(-c3ccc(C)cc3)cc(C(F)F)n2)cc1OC	·	1%	i	·	-7%	·
CCCC1C2CN(C(C)C)CC=C2C(C#N)=C(N)C1(C#N)C#N (centres undefined)	-16%	10µM*	i	-2	-1%	18%
CCOCCCn1c(SCC(=O)Nc2ccccc2Cl)nc2c(oc3ccccc32)c1=O	·	-1%	i	·	2%	·
Cn1nc(C(=O)Nc2ccccc2Cl)cc1C(=O)Nc1ccccc1Cl	4%	4%	i	-55*	·	?
NN=C1c2cc(S(=O)(=O)NCCO)ccc2-c2ccc(S(=O)(=O)NCCO)cc21	·	-1%	·	·	·	·
CC(=O)ON=C1C=CC(=C(C#N)c2ccccc2)C=C1	·	0%	14µM*	-111*	14µM*	·
SMILES	SW480 rerep	PINK1 expr mod	ATXN viability	IL1B secr inh	ATXN2 expr inh	MCF10A rereplic
C[n+]1ccc(/C=C/c2ccc(Br)cc2)cc1	28%	?	?	?	-17%	7%
COc1ccc(-c2cc(C(F)(F)F)nc(SCCC(=O)Nc3ccc(NC(C)=O)cc3)n2)cc1	·	-2%	i	·	-2%	·
Cc1cccc(NC(=O)COC(=O)c2cc3ccccc3oc2=O)c1	21µM*	4%	i	0	15%	0.65µM*
OC(Cc1ccccc1Br)c1ncc(-c2cccc(C(F)(F)F)c2)[nH]1 (centres undefined)	·	11%	?	-61*	?	·
CCC(CC)c1nn2c(=O)cc(COc3ccc(NC(=O)c4cccc(C)c4)cc3)nc2s1	·	0%	i	·	13%	·
COc1ccc(C(=O)c2ccc(Cl)cc2)cc1	-5%	2%	?	0	20%	1%
COc1ccc(Nc2nc(-c3cccs3)nc3ccccc23)cc1S(=O)(=O)N1CCOCC1	?	-1%	i	-66*	-4%	?
c1ccc(CC2CCN(C3=Nc4cccc5cccc3c45)CC2)cc1	?	?	i	-30	3%	9.2µM*
COc1cc(-c2cc3n(C)c(C)c(CCC(=O)NC4CCC(C)CC4)c(=O)n3n2)cc(OC)c1OC (centres undefined)	·	3%	·	·	·	·
Cc1cc(C)cc(C(=O)Nc2ccc(N3CCN(C(=O)c4ccco4)CC3)cc2)c1	?	-1%	?	-52*	?	25%
Cc1cc(S(=O)(=O)c2ccc(Cl)cc2)nc(S(=O)(=O)c2ccc(Cl)cc2)c1C#N	·	1%	0.79µM*	-103*	·	·
Cc1nn(CC(=O)NC2(C)CCS(=O)(=O)C2)c(C)c1S(=O)(=O)N(C)C (centres undefined)	-2%	0%	i	27	-4%	13%
CCN1CCN(c2cc(C)c3cc(NC(=S)NCc4cccs4)ccc3n2)CC1	?	3%	?	-2	·	7.3µM*
COc1ccc(C2C3=C(CC(C)(C)CC3=O)Nc3cc4c(cc32)OCO4)cc1 (centres undefined)	-7%	1%	?	-60*	-3%	4%
C#CCOCCOCCOCCNc1nc(N2CCN(C(=O)CCCCCCCCCCNC(=O)[C@@H](CCSC)n3cc(CCO)nn3)CC2)nc(N2CCN(C(=O)CCCCCCCCCCNC(=O)[C@H]([C@@H](C)CC)n3cc(CCCCN=C(N)N)nn3)CC2)n1	-7%	0%	16µM*	-104*	?	-10%
CCCCSCCCNC(=O)c1cn(CC)c2ccc(S(=O)(=O)N(C)C3CCCCC3)cc2c1=O	·	6%	i	·	0%	·
COc1cc(OC)c2c(C)c(CC(=O)NCc3ccccc3OC)c(=O)oc2c1	·	1%	i	·	7%	·
COCCCn1c(=N)c(C(=O)NCc2ccco2)cc2c(=O)n3cccc(C)c3nc21	·	2%	·	·	-1%	·
O=S1OC(c2ccccc2)c2cc(Cl)ccc21 (centres undefined)	-6%	1%	i	-111*	-11%	-65%
O=c1/c(=C\c2cccnc2)sc2nc3ccccc3n12	-3%	4%	i	19	38%	5%
